In PubChem BioAssay (EPA / NIEHS) one finds outcome and AC50 data, which are given here for 5 compounds.

For test [1], the target named is CCAAT/enhancer-binding protein beta (Homo sapiens) (UniProt P17676). In words: ATG_C_EBP_CIS: Attagene CIS-FACTORIAL HepG2 Assay for human CCAAT/Enhancer Binding Protein (C/EBP) beta (AID 2282927). The following applies: HepG2 Attagene cis-factorial transcription factor reporter; actives raise or lower the signal. Put shortly: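 HepG2 transiently transfected with multiplexed reporter units under cis-regulatory promoters reporting endogenous C/EBPb activity. After 24 h exposure, reporter mRNA assayed by RT-PCR, fluorescent labelling, HpaI digestion and capillary electrophoresis; bidirectional fitting versus DMSO.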

The nature of test [2]: ATG_CMV_CIS: Attagene CIS-FACTORIAL HepG2 Assay for human CMV (Internal Marker) (AID 2282928).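 Note: endpoint acts as a background internal control marker rather than a target.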 The following applies: HepG2 CMV promoter reporter, transcription factor profiling; actives raise or lower the signal. In outline: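 CMV internal-marker background readout in transiently transfected HepG2 cells bearing cis-regulated reporter units. Reporter mRNA is measured 24 h after dosing by RT-PCR and capillary electrophoresis, with bidirectional fitting against DMSO.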

The nature of test [3]: ATG_DR4_LXR_CIS: Attagene CIS-FACTORIAL HepG2 Assay for human Liver X Receptor (LXR), DR4 submotif (AID 2282929). The following applies: HepG2 Attagene DR4 cis-reporter, mRNA transcription; actives raise or lower the signal. Put shortly:
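Endogenous factor activity at a DR4 cis-element is read as reporter mRNA in transiently transfected HepG2 cells. Exposure lasts 24 h; transcripts are amplified, fluorescently labelled and sized by capillary electrophoresis, with DMSO as baseline.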

Test [4] addresses Aryl hydrocarbon receptor (Homo sapiens) (UniProt P35869). Description: ATG_Ahr_CIS: Attagene CIS-FACTORIAL HepG2 Assay for human Aryl Hydrocarbon Receptor (Ahr) (AID 2282930). The following applies: HepG2 AhR cis-factorial reporter transcription; actives raise or lower the signal. Put shortly: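 HepG2 cells transiently transfected with cis-element-driven multiplexed reporter units; endogenous AhR activity read as reporter mRNA 24 h after dosing, via RT-PCR, 6-FAM labelling, HpaI digestion and capillary electrophoresis. Bidirectional fit relative to DMSO.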

A short description of test [5]: ATG_AP_1_CIS: Attagene CIS-FACTORIAL HepG2 Assay for human Activator Protein 1 (AP-1) (AID 2282931). The following applies: HepG2 Attagene cis-factorial AP-1 reporter mRNA; actives raise or lower the signal. In outline: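 Fluorescence of labelled PCR fragments separated by capillary electrophoresis gives reporter mRNA levels. HepG2 with transfected cis-regulated reporter units, 24 h exposure; DMSO serves as baseline for bidirectional curve fits.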

The nature of test [6]: ATG_AP_2_CIS: Attagene CIS-FACTORIAL HepG2 Assay for human Activator Protein 2 (AP-2) (AID 2282932). The following applies: HepG2 AP-2 cis-reporter, Attagene transcription factor profiling; actives raise or lower the signal. Put shortly:
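HepG2 cells transiently transfected with cis-element reporter units and exposed for 24 h. Reporter mRNA measured by RT-PCR, FAM labelling, HpaI digestion and capillary electrophoresis. Changes in either direction fitted relative to DMSO.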

Test [7] is described as follows: ATG_BRE_CIS: Attagene CIS-FACTORIAL HepG2 Assay for human Bone Morphogenetic Protein (BMP) Response Element (BRE) (AID 2282933). The following applies: HepG2 BMP response element reporter, Attagene transcription factor profiling; actives raise or lower the signal. Put shortly: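 Endogenous transcription factor activity at a BMP response element was monitored in transfected HepG2 cells 24 h after dosing. Fluorescent RT-PCR products were resolved by capillary electrophoresis, and activity was fitted in both directions versus DMSO.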

Test [8] concerns the target Retinoic acid receptor alpha (Homo sapiens) (UniProt P10276). In words: ATG_DR5_RAR_CIS: Attagene CIS-FACTORIAL HepG2 Assay for human Retinoic Acid Receptor Alpha (RARE), DR5 submotif (AID 2282934). The following applies: HepG2 Attagene cis-factorial RARE DR5 reporter, mRNA; actives raise or lower the signal. Put shortly:
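HepG2 cells transiently transfected with multiplexed reporter units; DR5 cis-element drives reporter through endogenous transcription factors. After 24 h dosing, reporter mRNA quantified by RT-PCR, fluorescent labeling, HpaI digestion and capillary electrophoresis; bidirectional fitting versus DMSO.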

Test [9] deals with Transcription factor E2F1 (Homo sapiens) (UniProt Q01094). Description: ATG_E2F_CIS: Attagene CIS-FACTORIAL HepG2 Assay for human E2F Transcription Factor 1 (AID 2282935). The following applies: HepG2 Attagene cis-reporter, E2F reporter RNA transcripts; actives raise or lower the signal. In outline: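 Endogenous E2F1 activity read through cis-promoter reporter units transfected into HepG2. After 24 h compound treatment, reporter mRNA measured by RT-PCR, HpaI digestion and capillary electrophoresis. Bidirectional fit versus DMSO.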

The nature of test [10]: ATG_E_Box_CIS: Attagene CIS-FACTORIAL HepG2 Assay for human Enhancer Box (E-box) (AID 2282936). The following applies: HepG2 E-box cis-reporter transcription, actives raise or lower the signal. In outline:
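HepG2 cells transiently transfected with multiplexed cis-element reporter units, dosed 24 h; reporter mRNA quantified by RT-PCR, 6-FAM labelling, HpaI digestion and capillary electrophoresis. E-box (USF1) signal fitted bidirectionally vs DMSO.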

Test [11] can be described thus: ATG_M_61_CIS: Attagene CIS-FACTORIAL HepG2 Assay for M61 Transcription Factor (Internal Marker) (AID 2282937). The following applies: HepG2 Attagene CIS-FACTORIAL M61 internal marker reporter; actives raise or lower the signal. In outline:
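This endpoint serves as an internal background control within a multiplexed HepG2 cis-reporter panel. Cells are exposed for 24 h; reporter mRNA is amplified, fluorescently labelled and sized by capillary electrophoresis, with DMSO as negative control.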

Test [12] in a line: ATG_EGR_CIS: Attagene CIS-FACTORIAL HepG2 Assay for human Early Growth Response 1 (EGR1) (AID 2282938). The following applies: HepG2 Attagene CIS-FACTORIAL EGR reporter mRNA; actives raise or lower the signal. Put shortly: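 HepG2, transient MRTU transfection (cis promoters), 24 h compound. RNA → RT (oligo-dT) → PCR → 6-FAM labelling → HpaI cut → CE fluorescence. Bidirectional fit, DMSO baseline.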

A short description of test [13]: ATG_M_19_CIS: Attagene CIS-FACTORIAL HepG2 Assay for M19 Transcription Factor (Internal Marker) (AID 2282939). The following applies: HepG2 Attagene CIS-FACTORIAL M19 internal marker reporter; actives raise or lower the signal. In outline: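 Background-control endpoint from a multiplexed HepG2 reporter panel. Cells carrying cis-regulated reporter constructs are treated 24 h, then reporter transcripts are amplified, fluorescently labelled and sized by capillary electrophoresis. DMSO defines baseline.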

A short description of test [14]: ATG_ERE_CIS: Attagene CIS-FACTORIAL HepG2 Assay for Estrogen Response Element (ERE) (AID 2282940). The following applies: HepG2 ERE cis-reporter, Attagene RNA transcript; actives raise or lower the signal. Put shortly:
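Cells used were human hepatoma HepG2, transfected with multiple reporter transcription units under cis-regulatory promoters. Reporter mRNA, read 24 h post-dosing via fluorescent RT-PCR products on capillary electrophoresis, was fitted bidirectionally relative to DMSO.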

The nature of test [15]: ATG_Ets_CIS: Attagene CIS-FACTORIAL HepG2 Assay for human Erythroblast Transformation Specific (ETS) (AID 2282941). The following applies: HepG2 ETS cis-reporter transcription, actives raise or lower the signal. Put shortly:
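HepG2 cells transfected with multiple cis-regulated reporter units measuring endogenous ETS-driven transcription, 24 h after dosing. Reporter mRNA quantified by RT-PCR with capillary electrophoresis; bidirectional fit relative to DMSO.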

Test [16] concerns the target Hepatocyte nuclear factor 3-beta (Homo sapiens) (UniProt Q9Y261). In words: ATG_FoxA2_CIS: Attagene CIS-FACTORIAL HepG2 Assay for human Forkhead box A2 (FOXA2) (AID 2282942). The following applies: HepG2 cis-reporter transcription factor activity, 24 h; actives raise or lower the signal. Put shortly:
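Cells: HepG2, transient multiplex reporter transfection. Exposure 24 h. Detection: reporter-specific RT-PCR, fluorescent labelling, restriction digest, capillary electrophoresis. Analysis: bidirectional curve fit, DMSO as negative control.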

A short description of test [17]: ATG_FoxO_CIS: Attagene CIS-FACTORIAL HepG2 Assay for human Forkhead box O (FoxO) (AID 2282943). The following applies: HepG2 Attagene cis-reporter, FoxO element, mRNA; actives raise or lower the signal. In outline:
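HepG2 cells transiently transfected with cis-element-driven reporter units report endogenous FoxO activity. After 24 h chemical exposure, reporter mRNA quantified by RT-PCR, fluorescent labeling, HpaI digestion and capillary electrophoresis; bidirectional fit versus DMSO.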

Test [18] can be described thus: ATG_GLI_CIS: Attagene CIS-FACTORIAL HepG2 Assay for human Zinc Finger Protein GLI1 (AID 2282945). The following applies: HepG2, Attagene cis-factorial reporter mRNA, GLI element; actives raise or lower the signal. Put shortly:
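Transiently transfected HepG2 cells report endogenous transcription factor activity via cis-element-driven reporter units. After 24 h compound exposure, reporter mRNA was measured by RT-PCR with capillary electrophoresis; bidirectional fitting against DMSO baseline.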

Test [19] can be described thus: ATG_GATA_CIS: Attagene CIS-FACTORIAL HepG2 Assay for human GATA Binding Protein (AID 2282944). The following applies: HepG2 GATA cis-element reporter, Attagene multiplex mRNA; actives raise or lower the signal. Put shortly:
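Endogenous transcription factor activity was captured through cis-promoter-driven reporters in transfected HepG2 cells. After 24 h exposure, reporter transcripts were quantified by RT-PCR with fluorescent capillary electrophoresis, and responses fitted both directions against DMSO.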

The structures appear in SMILES notation. Activity calls are given as the source filed them. Rule for the calls: active = hit-call score of the fitted dose curve at least 0.9, where 1 is the maximum; inactive = score below 0.9.

Chain of Aryl hydrocarbon receptor (Homo sapiens) (P35869 whole entry, looked up): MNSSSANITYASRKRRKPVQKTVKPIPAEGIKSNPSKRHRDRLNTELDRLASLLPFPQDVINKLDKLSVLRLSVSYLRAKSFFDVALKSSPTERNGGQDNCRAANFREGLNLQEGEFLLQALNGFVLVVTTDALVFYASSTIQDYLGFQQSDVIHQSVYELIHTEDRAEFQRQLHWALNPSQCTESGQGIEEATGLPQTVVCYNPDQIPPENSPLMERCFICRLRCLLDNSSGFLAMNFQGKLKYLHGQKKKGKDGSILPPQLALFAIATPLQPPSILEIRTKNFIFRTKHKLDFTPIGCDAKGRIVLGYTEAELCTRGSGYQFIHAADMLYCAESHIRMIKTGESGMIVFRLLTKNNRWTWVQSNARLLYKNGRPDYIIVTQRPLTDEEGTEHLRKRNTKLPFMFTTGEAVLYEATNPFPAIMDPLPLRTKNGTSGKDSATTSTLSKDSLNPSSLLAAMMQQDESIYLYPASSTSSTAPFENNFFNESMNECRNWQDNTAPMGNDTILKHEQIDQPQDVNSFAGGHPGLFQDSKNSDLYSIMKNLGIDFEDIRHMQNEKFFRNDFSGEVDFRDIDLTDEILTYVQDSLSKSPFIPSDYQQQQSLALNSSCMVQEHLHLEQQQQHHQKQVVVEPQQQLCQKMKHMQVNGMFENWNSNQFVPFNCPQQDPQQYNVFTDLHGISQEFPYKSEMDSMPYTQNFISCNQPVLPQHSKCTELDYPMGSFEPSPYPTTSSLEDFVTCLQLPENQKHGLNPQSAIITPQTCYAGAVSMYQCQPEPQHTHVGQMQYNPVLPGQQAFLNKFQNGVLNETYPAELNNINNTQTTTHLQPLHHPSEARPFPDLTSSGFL
Chain of Hepatocyte nuclear factor 3-beta (Homo sapiens) (Q9Y261 whole entry, looked up): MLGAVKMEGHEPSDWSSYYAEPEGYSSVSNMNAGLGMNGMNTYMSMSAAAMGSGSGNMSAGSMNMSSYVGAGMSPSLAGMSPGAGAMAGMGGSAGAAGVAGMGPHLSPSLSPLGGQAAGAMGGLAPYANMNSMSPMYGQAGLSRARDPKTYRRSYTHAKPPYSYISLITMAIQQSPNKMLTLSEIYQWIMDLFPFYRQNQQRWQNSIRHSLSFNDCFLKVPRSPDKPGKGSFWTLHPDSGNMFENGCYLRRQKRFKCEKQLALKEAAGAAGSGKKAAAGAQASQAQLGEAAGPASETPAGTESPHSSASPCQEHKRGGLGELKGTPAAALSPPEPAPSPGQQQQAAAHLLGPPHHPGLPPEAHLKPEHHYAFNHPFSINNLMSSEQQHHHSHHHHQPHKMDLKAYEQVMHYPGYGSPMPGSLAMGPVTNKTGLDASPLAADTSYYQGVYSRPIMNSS
Chain of CCAAT/enhancer-binding protein beta (Homo sapiens) (P17676 whole entry, looked up): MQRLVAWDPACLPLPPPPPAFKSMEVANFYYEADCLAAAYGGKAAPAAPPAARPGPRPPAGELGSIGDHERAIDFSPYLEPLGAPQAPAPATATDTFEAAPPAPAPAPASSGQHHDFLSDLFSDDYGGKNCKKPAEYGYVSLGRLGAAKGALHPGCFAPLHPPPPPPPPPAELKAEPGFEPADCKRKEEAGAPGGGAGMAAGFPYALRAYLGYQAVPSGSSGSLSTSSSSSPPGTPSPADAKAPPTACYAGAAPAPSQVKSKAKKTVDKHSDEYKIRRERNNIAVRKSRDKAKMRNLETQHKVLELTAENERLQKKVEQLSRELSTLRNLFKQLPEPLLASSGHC
Chain of Transcription factor E2F1 (Homo sapiens) (Q01094 whole entry, looked up): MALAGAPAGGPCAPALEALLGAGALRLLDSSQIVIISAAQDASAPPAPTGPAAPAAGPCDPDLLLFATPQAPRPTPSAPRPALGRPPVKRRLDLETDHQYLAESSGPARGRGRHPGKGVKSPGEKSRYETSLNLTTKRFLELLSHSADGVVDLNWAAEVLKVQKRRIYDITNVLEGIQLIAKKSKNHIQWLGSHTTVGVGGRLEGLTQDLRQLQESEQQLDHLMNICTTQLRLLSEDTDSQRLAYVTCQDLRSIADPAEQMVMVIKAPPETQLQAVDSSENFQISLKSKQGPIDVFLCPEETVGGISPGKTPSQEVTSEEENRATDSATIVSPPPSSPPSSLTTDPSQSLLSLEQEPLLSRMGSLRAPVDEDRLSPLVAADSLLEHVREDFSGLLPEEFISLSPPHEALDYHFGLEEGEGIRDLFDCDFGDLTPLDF
Chain of Retinoic acid receptor alpha (Homo sapiens) (P10276 whole entry, looked up): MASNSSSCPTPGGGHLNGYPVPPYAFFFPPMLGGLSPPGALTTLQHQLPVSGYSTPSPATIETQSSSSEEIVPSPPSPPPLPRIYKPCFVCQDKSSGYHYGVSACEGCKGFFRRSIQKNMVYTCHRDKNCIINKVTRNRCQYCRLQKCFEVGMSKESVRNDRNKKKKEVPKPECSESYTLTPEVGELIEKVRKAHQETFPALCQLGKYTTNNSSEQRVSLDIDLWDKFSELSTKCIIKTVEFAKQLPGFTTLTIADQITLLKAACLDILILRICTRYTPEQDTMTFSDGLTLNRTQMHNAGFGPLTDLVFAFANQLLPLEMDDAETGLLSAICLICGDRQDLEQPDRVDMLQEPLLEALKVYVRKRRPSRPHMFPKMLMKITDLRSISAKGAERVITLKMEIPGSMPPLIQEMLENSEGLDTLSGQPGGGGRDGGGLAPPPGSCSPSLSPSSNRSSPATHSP

For the compound `O=C(Oc1ccccc1)c1ccc2ccccc2c1O`, the result in test [1], in test [2], in test [3], in test [6], in test [8] and in test [9] was inactive. For the same compound, the compound was called inactive in [11], in test [13], in [15], in test [16], in [17] and in test [18]. Moreover, the AC50 in test [4] is 17 µM (active); in [5] it was 97.4 µM (active); in test [7], 76.2 µM (active); in test [10], 37.2 µM (active); in test [12], 48.7 µM (active); in test [14], 31.2 µM (active).
Consider `C[C@]12C=CC(=O)C=C1CC[C@@H]1[C@@H]2[C@@H](O)C[C@@]2(C)[C@H]1CC[C@]2(O)C(=O)CO`, for which the result in test [1], in [2], in test [3], in test [4], in test [5] and in [7] was inactive. The call in [8], in test [9], in test [10], in test [11], in [12] and in test [13] was inactive. For the same compound, the compound was called inactive in test [14], in test [15], in [16], in test [17], in [19] and in test [18].
As for `O=C1CCCC1`, the outcome in test [1], in test [3], in test [5], in test [6], in [7] and in test [8] was inactive. Moreover, the compound was classed as inactive in test [9], in [10], in [11], in test [12], in test [13] and in test [14]. Besides, the outcome in [15], in [16], in [17], in test [19] and in [18] was inactive.
Take `C=C(C)c1cccc(C(C)(C)N=C=O)c1`: the result in test [1], in test [2], in test [3], in test [5], in test [6] and in test [7] was inactive. The call in [8], in test [9], in test [10], in test [11], in [12] and in test [13] was inactive. The result in test [14], in test [15], in test [16], in test [17], in test [19] and in [18] was inactive. Also, the AC50 in test [4] was 100 µM (active).
Take `O=C(O)CC(C(=O)O)C(CC(=O)O)C(=O)O` (centres undefined): the outcome in [1], in [2], in [3], in [4], in test [5] and in [6] was inactive. For the same compound, the result in [8], in [9], in test [11], in test [12], in test [13] and in [14] was inactive. For the same compound, the compound was called inactive in [15], in test [16], in [17], in [19] and in test [18].
